Where “and” joins values, the source holds several entries; their conditions need not be identical. Equal entries are not always repeated. The source holds several records for some structures; these can differ, active in one and inactive in another. Calls of active or inactive are those of the source. Unless noted, no stated cut-off is given here; in the data, active means inhibition above about 80%; inactive means the rest.
Legend:
[1] = growth inhibition, single agent or in combination, cell-based, chromothripsis tumors, cisplatin or BGB combos (AID 1671449); conditions: LFS_MB_P medulloblastoma cells;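 further: cells exposed for 96 hours; 0% = vehicle DMSO and 100% = killing by high DMSO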
[2] = growth inhibition, single agent and combos, cell-based, chromothripsis tumors, cisplatin or BGB combos (AID 1671450); conditions: HDN33 neuroblastoma cells, stronger effect = higher value;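 further: cells exposed to compound for four days; 0% = vehicle DMSO and 100% = cell killing by high DMSO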
[3] = growth inhibition, single agents and combos, ICB984, cell-based, cisplatin or BGB combos, synergistic combos for chromothripsis tumors (AID 1671451; call rule not given here;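 further: cells exposed for 96 hours before readout; 0% = vehicle DMSO and 100% = killing by high DMSO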); conditions: ICB984 medulloblastoma cells, drug combinations, stronger effect = higher value
[4] = growth inhibition, single agents and combos, LFS_MB_1R, cell-based, cisplatin or BGB combos, synergistic combos for chromothripsis tumors (AID 1671452); conditions: LFS_MB_1R medulloblastoma cells, stronger effect = higher value;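 further: cells exposed for 96 hours before readout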
[5] = growth inhibition, single agents and combos, HTB85, cell-based, BGB or cisplatin IC20 combos, synergistic combos for chromothripsis tumors (AID 1671453); conditions: HTB85 osteosarcoma cells, drug combinations, stronger effect = higher value;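 further: cells exposed for 96 hours before readout; 0% = vehicle DMSO and 100% = high DMSO killing control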
[6] = growth inhibition, single agents and combos, CRL2098, cell-based, BGB or cisplatin IC20 combos, synergistic combos for chromothripsis tumors (AID 1671454); conditions: CRL2098 osteosarcoma cells, drug combinations, stronger effect = higher value;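 further: cells exposed for 96 h before readout; 0% = vehicle DMSO and 100% = killing by high DMSO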
[7] = growth inhibition, single agents and combos, HD-MB03, cell-based, BGB or cisplatin IC20 combos, synergistic combos for chromothripsis tumors (AID 1671455; in the data active means inhibition above about 83%;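 further: 0% = vehicle DMSO and 100% = high DMSO as cytotoxic control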); conditions: HD-MB03 medulloblastoma cells, stronger effect = higher value
[8] = growth inhibition, single agents and combos, UWB1.289, cell-based, BGB or cisplatin combos, synergistic combos for chromothripsis tumors (AID 1671456); conditions: UWB1.289 ovarian carcinoma cells, stronger effect = higher value;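 further: cells exposed to compound for four days; 0% = vehicle DMSO and 100% = killing by high DMSO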
[9] = growth inhibition, single agents and combos, LFS_MB_2R, cell-based, cisplatin combos, synergistic combos for chromothripsis tumors (AID 1671457); conditions: LFS_MB_2R medulloblastoma cells, stronger effect = higher value;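 further: cells exposed to compound for four days before readout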
[10] = growth inhibition, MDA-MB-436, cell-based, BGB or cisplatin combos, synergistic combos for chromothripsis tumors (AID 1671458; call rule not given here;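 further: cells exposed for 96 hours; 0% = vehicle DMSO and 100% = killing by high DMSO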); conditions: MDA-MB-436 breast carcinoma growth inhibition, drug combinations, stronger effect = higher value
[11] = UWB1.289_BRCA1 ovarian cancer growth, cell-based, BGB or cisplatin combinations (AID 1671459); conditions: UWB1.289 BRCA1 ovarian carcinoma, drug combinations, stronger effect = higher value
[12] = drug combination toxicity in non-malignant astrocytes – cell-based, BGB or cisplatin IC20 combos, cytotoxicity control for chromothriptic childhood tumor combination screen (AID 1671460); conditions: Human astrocytes, viability inhibition, drug combinations, at 0.5 µM, stronger effect = higher value;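 further: cells exposed to compounds for 96 hours before viability readout; 0% = vehicle and 100% = killing control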
[13] = BT084 cell growth, single and combined drugs, ICGC_MB145, cisplatin and BGB IC40 combos (AID 1671461); conditions: BT084 medulloblastoma cells, drug combinations, stronger effect = higher value;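 further: cells exposed to drugs for 96 hours; 0% = vehicle DMSO and 100% = high DMSO full killing control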
[14] = RCMB18 cell growth, single agent and combined, cisplatin and BGB IC40 combos (AID 1671462); conditions: RCMB18 medulloblastoma cells, stronger effect = higher value;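 further: cells exposed to compound for four days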
[15] = CRL1545 cell growth, single agent and combined, cisplatin and BGB IC20 combos (AID 1671464); conditions: CRL1545 osteosarcoma cells, stronger effect = higher value;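 further: cells exposed to compound for 96 hours before readout; 0% = vehicle DMSO and 100% = high DMSO killing control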
[16] = measured here: combination with BGB IC40, at 0.05 µM
[17] = measured here: with BGB IC20 combination, at 0.5 µM
[18] = measured here: with cisplatin IC20 combination, at 0.5 µM
[19] = measured here: combination with cisplatin, at 0.5 µM
[20] = measured here: combination with cisplatin, at 5 µM

In the case of CCC1(O)C(=O)OCc2c1cc1n(c2=O)Cc2cc3c(CN(C)C)c(O)ccc3nc2-1 (stereo not drawn), the inhibition ([1]; at 0.5 µM, stronger effect = higher value) is reported as -7.42% (inactive) and 3.72% (inactive) and -2.55% (inactive), the inhibition ([1]; measured here: combination with BGB IC20, at 0.005 µM) is reported as -2.96% and 0.821% and -23.7% and the inhibition ([1]; measured here: combination with BGB IC40, at 0.005 µM) is reported as -28.9% and -14.4% and -12.5%. For the same compound, the inhibition [1, 16] was -8.3% and -3.25% and -7.46%, the inhibition ([1]; measured here: combination with cisplatin, at 0.5 µM, stronger effect = higher value) was 36.9% and 49.4% and -21.3% and the inhibition ([1]; measured here: combination with cisplatin, at 5 µM, stronger effect = higher value) was 93.3% and 91.7% and 75.9%. The inhibition ([2]; BGB combo, at 5 µM) was 96.4% and 97.1% and 98.1%, the inhibition ([2]; at 0.5 µM) was 83.1% (active) and 85.8% (active) and 82.9% (active) and the inhibition ([2]; cisplatin combo, at 5 µM) was 97.1% and 98% and 96.8%. For the same compound, the inhibition [2, 17] was 87% and 85.5% and 88%, the inhibition [2, 18] was 75.5% and 82.8% and 74.8% and the inhibition ([2]; single agent, at 5 µM) was 95.8% and 96% and 97%. For the same compound, the inhibition ([3]; BGB IC20 combo, at 0.005 µM) was 1.19% and -8.91% and -7.41%, the inhibition ([3]; BGB IC40 combo, at 0.005 µM) was -10.3% and 15% and 31.5% and the inhibition ([3]; BGB IC40 combo, at 0.05 µM) was 86.5% and 95.6% and 93.6%. The inhibition ([3]; at 0.5 µM) was -27.8% (inactive) and -43.8% (inactive) and -21.6% (inactive), the inhibition ([3]; cisplatin combo, at 0.05 µM) was 86% and 95.5% and 93.6% and the inhibition ([3]; cisplatin combo, at 0.5 µM) was -32.3% and -49.7% and -34.5%. For the same compound, the inhibition ([3]; cisplatin combo, at 5 µM) was -21.2% and -33.4% and -10.9%, the inhibition ([3]; measured here: 5 uM single agent, at 5 µM) was -12.3% and -23.2% and -4.56% and the inhibition ([4]; at 0.5 µM) was 47.7% (inactive) and 43.3% (inactive) and 58.9% (inactive). The inhibition [4, 16] was 10.2% and -20.8% and 4.16%, the inhibition [4, 19] was 82.2% and 88% and 73.7% and the inhibition [4, 20] was 88.7% and 77.4% and 94.2%. For the same compound, the inhibition ([5]; at 0.5 µM) was 96.9% (active) and 98% (active) and 97.5% (active), the inhibition ([5]; measured here: with BGB IC20, at 0.5 µM) was 96.8% and 97.1% and the inhibition ([5]; measured here: with BGB IC20, at 5 µM) was 97.9% and 97.6% and 98.3%. The inhibition ([5]; measured here: with cisplatin IC20, at 0.5 µM) was 95.9% and 98.1% and 97.3%, the inhibition ([5]; measured here: with cisplatin IC20, at 5 µM) was 99.6% and 99.8% and the inhibition ([5]; single agent, at 5 µM) was 99.8%. For the same compound, the inhibition ([6]; at 0.5 µM) was 65.1% (inactive) and 60.8% (inactive) and 61.1% (inactive), the inhibition ([6]; measured here: combination with BGB at IC20, at 0.5 µM) was 71% and 76.8% and 68.6% and the inhibition ([6]; measured here: combination with cisplatin at IC20, at 0.5 µM) was 64.4% and 48.3%. For the same compound, the inhibition ([7]; at 0.5 µM) was 98% (active) and 98.7% (active) and 97.9% (active), the inhibition ([7]; measured here: combo with BGB at IC20, at 0.5 µM) was 98% and 98.7% and 98.4% and the inhibition ([7]; measured here: combo with cisplatin at IC20, at 0.5 µM) was 97.6% and 98.6% and 97.2%. The inhibition ([8]; at 0.5 µM) was 77% (inactive) and 79.8% (inactive) and 77.4% (inactive), the inhibition ([8]; measured here: inhibition with BGB combination, at 0.05 µM) was 19.5% and 12.5% and 11.3% and the inhibition ([8]; measured here: inhibition with cisplatin combination, at 0.05 µM) was 13.4% and 13.9% and 19.4%. The inhibition ([9]; at 0.5 µM) was -1.34% (inactive) and 9.72% (inactive) and -3.02% (inactive), the inhibition [9, 19] was 29.4% and 18.3% and 22.7% and the inhibition [9, 20] was 72.5% and 69.7% and 68.5%. For the same compound, the inhibition ([10]; at 0.5 µM) was 69.2% (inactive) and 68.2% (inactive) and 67.8% (inactive), the inhibition ([10]; measured here: BGB combination, at 0.5 µM) was 61.3% and 61.9% and 60.6% and the inhibition ([10]; measured here: BGB combination, at 5 µM) was 65.7% and 71.1% and 67.8%. For the same compound, the inhibition ([10]; measured here: cisplatin combination, at 0.5 µM) was 72.6% and 68.5% and 65.5%, the inhibition ([10]; measured here: cisplatin combination, at 5 µM) was 82% and 77.6% and 79.6% and the inhibition ([11]; BGB combination, concentration series, at 5 µM) was 103% and 101% and 96.7%. The inhibition ([11]; at 0.5 µM) was 82.6% (active) and 85.9% (active) and 82.4% (active), the inhibition ([11]; cisplatin combination, concentration series, at 5 µM) was 113% and 107% and 110% and the inhibition [12] was 64.5% (inactive) and 68.3% (inactive) and 55.5% (inactive). The inhibition ([12]; measured here: combo with BGB IC20) was 69.2% and 71.9% and 60.5%, the inhibition ([12]; measured here: combo with cisplatin IC20) was 49.5% and 56.1% and 33.1% and the inhibition ([13]; at 0.5 µM) was 1.98% (inactive) and 4.12% (inactive) and -13.3% (inactive). The inhibition ([13]; cisplatin combination, at 0.5 µM) was 37.8% and 38.2% and 36.1%, the inhibition ([13]; cisplatin combination, at 5 µM) was 37.9% and 28.6% and 20.5% and the inhibition ([13]; measured here: BGB IC40 combination 0.05 uM, at 0.05 µM) was -16.5% and -30.7% and -23.7%. The inhibition ([13]; single agent, at 5 µM) was -16% and -5.69% and -15.3%, the inhibition ([14]; at 0.5 µM) was 11.7% (inactive) and 6.99% (inactive) and 15.6% (inactive) and the inhibition ([14]; cisplatin combo, at 5 µM) was 82.3% and 73.1% and 75.9%. The inhibition ([14]; measured here: BGB IC40 combination, at 0.05 µM) was -8.83% and -28.2% and -20.8%, the inhibition [14, 19] was 55.7% and 30% and 38.3% and the inhibition ([14]; single agent, at 5 µM) was 22.6% and 40.2% and 40.4%. The inhibition ([15]; at 0.5 µM) was 78.9% (inactive) and 88.5% (active) and 81.8% (active), the inhibition [15, 17] was 91% and 95% and 93.8% and the inhibition [15, 18] was 72.9% and 85.2% and 75.9%. For the same compound, the inhibition ([15]; single agent, at 0.05 µM) was 35.3% and 52% and 56.4% and the inhibition ([15]; single agent, at 5 µM) was 99.6% and 99.9% and 99.7%.

Reference: PubChem BioAssay
